AHR activator: activates the human aryl hydrocarbon receptor. AHR-responsive luciferase reporter cells, luminescence. 320,000 tested, 2.5% active. P35869. activation, % at 5 µM; in the data active means activation above about 47%;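 further: 0% = vehicle wells and 100% = reference agonist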
Target sequence (P35869 whole entry, looked up): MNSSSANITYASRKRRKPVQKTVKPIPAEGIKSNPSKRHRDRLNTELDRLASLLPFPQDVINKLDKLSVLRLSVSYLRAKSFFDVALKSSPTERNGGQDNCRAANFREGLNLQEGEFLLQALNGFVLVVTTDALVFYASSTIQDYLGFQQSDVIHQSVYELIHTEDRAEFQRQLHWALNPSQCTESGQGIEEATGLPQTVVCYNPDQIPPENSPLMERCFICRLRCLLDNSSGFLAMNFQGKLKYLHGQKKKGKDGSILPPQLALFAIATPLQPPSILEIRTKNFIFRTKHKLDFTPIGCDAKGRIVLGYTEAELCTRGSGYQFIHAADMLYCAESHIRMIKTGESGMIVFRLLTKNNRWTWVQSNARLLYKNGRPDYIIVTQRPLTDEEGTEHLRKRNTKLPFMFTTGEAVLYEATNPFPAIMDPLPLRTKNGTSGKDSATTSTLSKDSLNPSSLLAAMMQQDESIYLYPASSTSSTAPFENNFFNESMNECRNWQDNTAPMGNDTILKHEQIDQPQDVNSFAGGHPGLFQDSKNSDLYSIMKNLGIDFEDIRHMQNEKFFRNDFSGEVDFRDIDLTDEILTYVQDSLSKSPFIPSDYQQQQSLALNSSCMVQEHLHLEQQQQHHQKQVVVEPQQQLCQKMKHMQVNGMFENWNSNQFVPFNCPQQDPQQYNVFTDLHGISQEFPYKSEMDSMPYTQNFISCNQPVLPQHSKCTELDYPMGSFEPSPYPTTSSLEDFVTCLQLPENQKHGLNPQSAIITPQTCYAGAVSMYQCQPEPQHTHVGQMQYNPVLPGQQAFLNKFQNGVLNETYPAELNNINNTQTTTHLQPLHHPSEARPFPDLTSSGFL
esBAF inh: SWI/SNF esBAF complex inhibition; mouse ES cells, Bmi1-luciferase knock-in reporter, 24 h; 100% = twice the neutral-well signal; reporter increase, % at 12.5 µM; 350,000 tested, 2% active; in the data active means activation above about 40%; inconclusive means no clear call, values can overlap the other calls;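 further: 0% = median of the plate's neutral control wells and 100% = double that signal; a rise in the Bmi1 reporter signal indicates esBAF inhibition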
Wnt act: activators of Wnt/beta-catenin signaling. activation, % at 9.35 µM. Wnt/beta-catenin reporter cell assay, activator, plate reader. 300,000 tested, 1.2% active. AID 743398; in the data active means activation above about 30%, passing the limit was not always enough; inconclusive means no clear call, values can overlap the other calls;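 further: 0% = neutral control wells and 100% = positive control wells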
FXN GAA850 act: activators of GAA850 frataxin (FXN) promoter | HEK293 lucGAA850 FXN promoter luciferase reporter, 24 h; percent of 10 µM SAHA response | activation, % at 6 µM | 360,000 tested, 0.56% active | AID 540364;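 active means activation above the average of all compounds screened plus 3 SD, cutoff fixed separately per campaign, cut at about 7.5% in these data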;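 further: 0% = DMSO wells and 100% = 10 µM SAHA wells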
MITF act: increases MITF-driven TRPM1 promoter luciferase signal; SK-MEL-5 TRPM1-promoter luciferase, 24 h; % of positive control, neutral wells = 0; activation, % at 12.5 µM; 300,000 tested, 0.75% active; AID 588334;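 active means mean activation of at least 80% with every replicate also reaching 80%; inconclusive means mean reaches 80% but some replicate falls short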;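 further: 0% = neutral control wells and 100% = parthenolide positive control wells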
Active calls of the source: *; u = inconclusive; x = no result shown. The list is not random: actives were taken first. Their share in the collection is about 4.2%.

SMILES	AHR activator	esBAF inh	Wnt act	FXN GAA850 act	MITF act
O=C(NC[C@H]1N[C@H](CO)[C@@H]1c1ccc(-c2ccccc2)cc1)C1CCC1	x	-6.7	x	x	x
c1ccc(-c2csc(N3CCN(c4ccccn4)CC3)n2)cc1	29.4	61.0*	u	7.2	59.0
Cc1ccc(C2/C(=C(\O)c3cnn(-c4ccccc4)c3C)C(=O)C(=O)N2CCN(C)C)o1 (stereo not drawn)	-0.1	48.3*	-1.7	2.2	x
O=C(N[C@@H]1CC[C@@H](CCNS(=O)(=O)c2ccc(F)cc2)O[C@H]1CO)C1CCCC1	x	-2.9	x	x	x
COc1ccc2nc(NC(=O)c3ccc4ncsc4c3)sc2c1	10.1	67.5*	x	2.8	u
COc1ccc(C(=O)Nc2nc(CC(=O)NCc3ccc(F)cc3)cs2)cc1	3.0	49.9*	10.8	-1.6	19.8
Cc1ccc2nc(N(CCCN(C)C)C(=O)c3ccc4ncsc4c3)sc2c1	-2.6	51.7*	-22.0	4.2	10.2
C[C@H](CO)N1C[C@H](C)[C@H](CN(C)S(=O)(=O)c2ccc(Cl)cc2)OCc2cn(nn2)CCCC1=O	x	4.9	x	x	x
COc1cccc(C(=O)NNC(=O)c2ccccc2)c1	x	16.1	13.6	2.9	x
Fc1ccc(Oc2ccnc(Cl)n2)c(Cl)c1	1.0	x	44.4*	x	x
O=S(=O)(c1ccccc1)N(CC(O)Cn1c2ccccc2c2ccccc21)c1ccccc1 (stereo not drawn)	64.0*	1.1	x	-2.5	-10.1
O=C(Nc1nc(-c2ccco2)cs1)c1ccccc1	6.1	36.0	x	2.1	u
COc1ncccc1-c1nnn(-c2ccccc2)n1	31.4	4.9	53.3*	5.0	x
Cc1noc(C)c1NC(=O)Nc1cccc2c1O[C@@H](CN(C)S(C)(=O)=O)[C@@H](C)CN([C@H](C)CO)C2=O	x	-0.3	x	x	x
CN(C(=O)c1ccco1)c1nc(-c2ccccc2)cs1	6.3	44.2*	18.7	2.9	129.9*
FC(F)(F)c1cccc(-c2cc3nc(NC4CCCCC4)ccn3n2)c1	x	42.7*	-1.9	2.0	x
CC(/C=N/NC(=O)c1cccc(F)c1)=C\c1ccccc1	7.8	6.9	39.6*	-2.1	44.0
CN(C)C(=O)c1cccc(-c2ccc3c(c2)[C@@H]2[C@@H](CCN2S(=O)(=O)c2ccccc2)[C@@H](CO)N3)c1	x	2.1	x	x	x
Cc1cc2oc(C(=O)Nc3nonc3C)c(C)c2cc1C	-3.4	76.8*	u	2.3	119.7*
C=CCSc1nnc2c(n1)[nH]c1c(C)cccc12	64.5*	34.1	22.2	0.7	56.5
COc1ccc(-c2cnc(C(O)c3ccc(-c4ccccc4)cc3)[nH]2)cc1 (stereo not drawn)	x	-3.3	-1.8	-2.4	x
COc1ccc(NC(=O)c2ccccc2)cc1	1.1	21.4	28.1	4.5	108.1*
CCc1cccc2c(C(=O)COC(=O)c3nccnc3N)c[nH]c12	26.5	78.6*	10.5	1.6	30.5
O=C(Nc1nc2c(F)cc(F)cc2s1)c1ccc([N+](=O)[O-])o1	0.8	56.5*	2.6	-2.2	x
CCn1c(C)cc(/C=C2\NC(=O)N(Cc3ccccc3)C2=O)c1C	70.3*	x	-8.8	0.6	12.7
SMILES	AHR activator	esBAF inh	Wnt act	FXN GAA850 act	MITF act
COC(=O)C1CCN(C(=O)C2CC(=O)N(c3ccc(C)c(Cl)c3)C2)CC1 (stereo not drawn)	x	56.2*	17.0	4.1	46.6
N#Cc1c(/N=C/c2cc(Br)cs2)sc2c1CCC2	-3.2	78.5*	x	6.1	56.6
O=[N+]([O-])c1ccc(OCCCOc2cccc3cccnc23)cc1	-0.7	4.3	0.2	1.9	15.4
Cc1ccnc(NC(=O)C2CC(=O)N(Cc3ccccc3)C2)c1 (stereo not drawn)	-0.7	24.0	u	1.9	90.4*
CCCOc1ccc(-c2cc(C(=O)NCC3CCCO3)c3ccccc3n2)cc1 (stereo not drawn)	51.1*	23.4*	5.3	3.3	22.0
C/C=C/c1ccc([C@@H]2[C@@H](CO)N(C(=O)C3CC3)[C@H]2CN(C)C(=O)CC2CC2)cc1	x	0.2	x	x	x
COC(=O)c1[nH]c2ccc(Cl)cc2c1NC(=O)Oc1ccccc1	37.8	57.9*	20.2	-0.2	x
CCC(=O)Nc1ccc2oc(-c3cccc(C)c3)nc2c1	-3.6	-44.7	x	1.2	-9.2
COc1cccc(-c2nn(-c3ccccc3)cc2CO)c1	0.6	x	x	4.2	64.0
Cc1onc(-c2ccccc2)c1C(=O)N/N=C/c1cn(C)c2ccccc12	39.5	20.7	-1.1	1.3	-26.6
O=C(Cc1nnc(NC(=O)c2ccccc2)s1)N/N=C/c1cccc(O)c1	9.3	2.2	3.0	0.2	x
CCCc1cc(C(=O)Nc2ccc(F)c(Cl)c2)no1	-6.6	30.7	21.2	4.3	107.5*
C[C@@H]1CN([C@@H](C)CO)C(=O)Cc2cc(NS(=O)(=O)c3ccc(Cl)cc3)ccc2O[C@H]1CN(C)S(=O)(=O)c1cccs1	x	2.8	x	x	x
Cc1ccc(NC(=O)c2ccccc2Cl)c(Cl)c1	15.9	38.7	1.9	2.5	86.3*
Cc1ccccc1C(=O)c1cccn1CC(=O)NCc1ccccc1	14.8	16.3	-2.6	-0.7	-3.1
Clc1cccc(-c2nc(NCCN3CCOCC3)c3ccccc3n2)c1	11.4	0.2	-2.0	2.6	3.9
NC(=O)c1ccccc1OCC(=O)Nc1ccc2c(c1)CCC2	-5.0	97.4*	26.5	1.3	93.1*
CN(C)C(=O)[C@@H]1[C@@H](CO)[C@@H]2Cn3c(ccc(-c4ccc(F)cc4)c3=O)[C@@H]2N1C(=O)c1ccccn1	x	-0.4	x	x	x
O=C(Nc1ccc2c(c1)[C@H]1C[C@H](CC(=O)N3CCCCC3)O[C@@H](CO)[C@H]1O2)C1CCC1	x	-7.4	x	x	x
CCc1cc(C(=O)Cc2ccccn2)c(O)cc1O	29.9	-6.4	1.8	-1.1	1.8
Cc1cc(N/N=C/c2ccc(O)cc2O)c2ccccc2n1	-1.1	1.1	1.3	0.1	x
CCOC(=O)c1c(C)[nH]c(C)c1C(=O)COC(=O)c1ccccc1O	7.0	x	x	-4.8	3.1
COc1ccccc1-c1ccc2c(c1)O[C@H](CN(C)C(=O)c1cccnc1)[C@@H](C)CN([C@@H](C)CO)S2(=O)=O	x	4.5	x	x	x
Cc1ccc(NC(=O)c2ccc3[nH]c(=O)c(=O)[nH]c3c2)nc1	4.7	13.9	4.8	2.5	13.0
O=C(C[C@H]1C=C[C@H](NC(=O)C2CCC2)[C@@H](CO)O1)NCc1ccccc1Cl	x	-2.7	x	x	x
SMILES	AHR activator	esBAF inh	Wnt act	FXN GAA850 act	MITF act
O=C(Nc1nc2ccccc2n1CCN1CCCC1)c1ccc(Cl)cc1	53.5*	48.4*	2.9	1.9	x
COc1ccc(/C=C/C(=O)Nc2ccccc2C)cc1S(=O)(=O)N1CCOCC1	15.3	46.7*	-1.5	-0.7	18.8
C/C=C/c1cnc2c(c1)C(=O)N([C@H](C)CO)C[C@@H](C)[C@H](CN(C)C(=O)C1CCOCC1)O2	x	6.6	x	x	x
O=C(C=Cc1cccs1)c1cccs1	x	5.1	10.3	4.5	21.7
O=C(Nc1ccc(Cl)cc1)Nc1nnc(-c2ccncc2)s1	2.1	x	-1.2	-2.0	-6.5
COCCCn1[nH]c2c3c(ccc2c1=O)C(=O)c1ccccc1C3=O	52.3*	5.2	x	-0.9	-59.8
O=C(Cn1c(O)c(/C=C2\C=Nc3ccccc32)sc1=O)N1CCOCC1	1.1	x	0.6	-0.4	19.1
Cc1cc(C(=O)N/N=C/c2cc(Br)ccc2OC(=O)c2ccccc2Cl)n[nH]1	64.7*	9.9	-5.9	-1.9	-25.1

Screening data as filed in PubChem.
